Assay results from PubChem BioAssay (Tox21).
Values joined by “and” are separate entries in the source; they are usually repeats but may differ in a detail not shown here. Equal values may be shown once. Results filed as inconclusive are left out. Entries that show only a call come without a potency. Active and inactive are the calls of the source. Unless noted, calls follow the shape of the dose curve; as a rule, active = well fitted curve in the direction sought with a large enough effect in the repeat runs; inconclusive = weak or mixed curves; inactive = no such curve, though single readings can be large; an effect the other way counts as inactive or inconclusive.

Experiments:
[1] = qHTS assay to identify small molecule that activate the aryl hydrocarbon receptor (AhR) signaling pathway - cell viability counter screen (AID 743086); also: nearly all actives have a fitted effect of over 45% in size; also: potency is read from the fitted curve at half-maximal effect
In short: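 HepG2-AhR-luc (HG2L7.5c1) cells, 4000/well, were preincubated 5 h at 37C, exposed to compound in qHTS format for 24 hr at 37C, then given CellTiter-Fluor for 30 min; viability was read as fluorescence in the reporter wells.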

[2] = target: Peroxisome proliferator-activated receptor gamma (Homo sapiens) (UniProt P37231); test: qHTS assay to identify small molecule agonists of the peroxisome proliferator-activated receptor gamma (PPARg) signaling pathway (AID 743094; active = well fitted activation curve with a large enough effect in the signal ratio in the repeat runs, not every such curve was filed as active; the % refers to the signal ratio)
Sequence of Peroxisome proliferator-activated receptor gamma (Homo sapiens) (P37231 whole entry, looked up): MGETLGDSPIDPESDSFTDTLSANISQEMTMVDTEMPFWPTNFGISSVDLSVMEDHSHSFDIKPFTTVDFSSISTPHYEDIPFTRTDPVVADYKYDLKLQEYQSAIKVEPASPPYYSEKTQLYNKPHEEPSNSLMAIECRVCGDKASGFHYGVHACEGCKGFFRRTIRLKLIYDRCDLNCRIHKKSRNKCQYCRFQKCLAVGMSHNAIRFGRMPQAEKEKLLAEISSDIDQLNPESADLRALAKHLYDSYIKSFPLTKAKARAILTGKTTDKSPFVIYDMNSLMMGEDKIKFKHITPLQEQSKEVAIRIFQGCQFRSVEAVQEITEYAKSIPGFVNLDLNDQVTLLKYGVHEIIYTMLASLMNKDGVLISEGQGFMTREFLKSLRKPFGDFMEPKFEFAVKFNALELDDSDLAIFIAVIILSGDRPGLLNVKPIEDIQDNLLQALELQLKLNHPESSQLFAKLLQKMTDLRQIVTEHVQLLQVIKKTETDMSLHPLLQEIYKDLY
In short: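 Agonist activity was taken from a beta-lactamase reporter (FRET substrate, 1 h at room temperature) in HEK293H cells carrying a PPARg UAS-bla construct. Compounds in DMSO were incubated 17 h at 37C after a 5 h cell pre-incubation.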

[3] = target: Peroxisome proliferator-activated receptor gamma (Homo sapiens) (UniProt P37231); test: qHTS assay to identify small molecule antagonists of the peroxisome proliferator-activated receptor gamma (PPARg) signaling pathway (AID 743191; calls by dose curve; also: nearly all actives have a fitted effect of over 30% in size; also: potency is read from the fitted curve at half-maximal effect)
In short: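 GeneBLAzer PPARg UAS-bla HEK293H cells carrying a UAS-driven beta-lactamase reporter were plated at 3000 cells/well, preincubated 5 h at 37C, then given compound for 17 h at 37C; LiveBLAzer B/G FRET substrate was read after 1 h at room temperature.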

[4] = qHTS assay for small molecule agonists of the antioxidant response element (ARE) signaling pathway (AID 743202; active = well fitted activation curve with a large enough effect in the signal ratio in the repeat runs, not every such curve was filed as active; the % refers to the signal ratio)
In short: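 Following a 16 h, 37 C exposure of reporter HepG2 cells (ARE-driven beta-lactamase, 2,000 cells/well) to compounds, FRET substrate was applied for 2 h at room temperature and fluorescence intensity recorded.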

[5] = qHTS assay for small molecule agonists of the antioxidant response element (ARE) signaling pathway - cell viability counter screen (AID 743203; calls by dose curve; also: nearly all actives have a fitted effect of over 55% in size; also: potency is read from the fitted curve at half-maximal effect)
In short: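 Viability counter screen: CellTiter-Glo luminescence, read after 30 min at room temperature, in ARE-bla HepG2 wells. Compound exposure lasted 16 h at 37C/5% CO2, following a 5 h pre-incubation of the cells after plating.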

[6] = qHTS assay for small molecule activators of the heat shock response signaling pathway - cell viability counter screen (AID 743209); also: nearly all actives have a fitted effect of over 50% in size
In short: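 Cytotoxicity counter screen run in the same wells as the heat-shock bla reporter assay: HeLa HSE-bla cells, 5 h compound exposure at 37 C, viability read by CellTiter-Glo luminescence.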

[7] = qHTS assay for small molecule activators of the heat shock response signaling pathway (AID 743210; active = well fitted activation curve with a large enough effect in the signal ratio in the repeat runs, with a control signal flat, not every such curve was filed as active; the % refers to the signal ratio; also: series mostly up to about 63 µM)
In short: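 Heat shock element–beta-lactamase HeLa reporter cells; qHTS with compounds for 5 h at 37 C; detection by FRET substrate fluorescence after 2.5 h at RT.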

[8] = qHTS assay to identify small molecule agonists of the peroxisome proliferator-activated receptor delta (PPARd) signaling pathway - cell viability counter screen (AID 743211); also: nearly all actives have a fitted effect of over 55% in size; also: potency is read from the fitted curve at half-maximal effect
In short: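 PPARd-bla HEK293H cells (UAS-beta-lactamase reporter) were treated with compounds for 17 h at 37 C. Viability was then read in the same wells by CellTiter-Glo luminescence after 30 min at room temperature.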

[9] = target: Peroxisome proliferator-activated receptor delta (Homo sapiens) (UniProt Q03181); test: qHTS assay to identify small molecule agonists of the peroxisome proliferator-activated receptor delta (PPARd) signaling pathway (AID 743212; calls by dose curve)
Sequence of Peroxisome proliferator-activated receptor delta (Homo sapiens) (Q03181 whole entry, looked up): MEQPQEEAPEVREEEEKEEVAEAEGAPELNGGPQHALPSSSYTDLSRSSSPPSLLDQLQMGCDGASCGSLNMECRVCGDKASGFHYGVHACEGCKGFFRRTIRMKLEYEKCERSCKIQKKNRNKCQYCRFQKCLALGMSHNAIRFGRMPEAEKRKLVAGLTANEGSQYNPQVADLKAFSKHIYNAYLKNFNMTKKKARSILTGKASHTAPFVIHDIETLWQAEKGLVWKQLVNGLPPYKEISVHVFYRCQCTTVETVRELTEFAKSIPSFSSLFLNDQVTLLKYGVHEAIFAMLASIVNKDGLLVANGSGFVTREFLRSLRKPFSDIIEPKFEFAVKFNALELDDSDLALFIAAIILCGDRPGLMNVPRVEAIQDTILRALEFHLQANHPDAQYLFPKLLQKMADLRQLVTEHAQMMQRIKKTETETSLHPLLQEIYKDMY
In short: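 Beta-lactamase reporter read by fluorescence (LiveBLAzer B/G FRET, 2 h, room temperature). Test agents, in DMSO, incubated at 37 C with PPARd-bla HEK293H cells.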

[10] = target: Bile acid receptor (Homo sapiens) (UniProt Q96RI1); test: qHTS assay to identify small molecule antagonists of the farnesoid-X-receptor (FXR) signaling pathway (AID 743217; active = well fitted inhibition curve with a large enough effect in the signal ratio in the repeat runs, not every such curve was filed as active; the % refers to the signal ratio; also: potency is read from the fitted curve at half-maximal effect)
Sequence of Bile acid receptor (Homo sapiens) (Q96RI1 whole entry, looked up): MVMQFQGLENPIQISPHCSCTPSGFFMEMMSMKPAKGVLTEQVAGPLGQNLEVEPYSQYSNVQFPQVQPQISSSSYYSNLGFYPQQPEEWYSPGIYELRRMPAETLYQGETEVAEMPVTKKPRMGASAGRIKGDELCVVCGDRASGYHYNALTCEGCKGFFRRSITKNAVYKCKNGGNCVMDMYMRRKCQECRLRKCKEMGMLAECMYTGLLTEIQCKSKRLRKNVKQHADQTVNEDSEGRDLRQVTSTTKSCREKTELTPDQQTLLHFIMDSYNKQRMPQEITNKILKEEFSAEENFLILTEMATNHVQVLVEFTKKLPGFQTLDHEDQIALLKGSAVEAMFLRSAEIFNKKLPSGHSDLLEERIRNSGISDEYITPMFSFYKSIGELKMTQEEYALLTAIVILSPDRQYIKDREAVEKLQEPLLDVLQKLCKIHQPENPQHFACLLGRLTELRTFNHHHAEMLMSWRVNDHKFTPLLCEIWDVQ
In short: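 Antagonist mode: chenodeoxycholic acid at 50 uM final stimulates a UAS-driven beta-lactamase reporter in HEK 293T FXR-bla cells during 16 h, 37C compound exposure. Read-out is FRET substrate fluorescence after 2 h at room temperature.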

[11] = qHTS assay to identify small molecule agonists of the farnesoid-X-receptor (FXR) signaling pathway - cell viability counter screen (AID 743218); also: nearly all actives have a fitted effect of over 45% in size; also: potency is read from the fitted curve at half-maximal effect
In short: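 Viability counter screen in the same wells: CellTiter-Glo luminescence, 30 min room-temperature incubation, measured after the beta-lactamase read. Cells were GeneBLAzer FXR-UAS-bla HEK 293T, compound-treated 16 h at 37C.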

[12] = target: Bile acid receptor (Homo sapiens) (UniProt Q96RI1); test: qHTS assay to identify small molecule agonists of the farnesoid-X-receptor (FXR) signaling pathway (AID 743220; active = well fitted activation curve with a large enough effect in the signal ratio in the repeat runs, not every such curve was filed as active; the % refers to the signal ratio)
In short: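 FXR-UAS-bla HEK 293T cells carrying a UAS-driven beta-lactamase reporter were plated for 5 h at 37C/5% CO2, then exposed to DMSO-dissolved Tox21 10K compounds for 16 h at 37C. A LiveBLAzer B/G FRET substrate was loaded for 2 h at room temperature before fluorescence reading.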

[13] = qHTS assay to identify small molecule antagonists of the farnesoid-X-receptor (FXR) signaling pathway - cell viability counter screen (AID 743221; active = well fitted cell-killing curve with a large enough effect in the repeat runs, not every such curve was filed as active; also: nearly all actives have a fitted effect of over 50% in size; also: potency is read from the fitted curve at half-maximal effect)
In short: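 FXR-UAS-bla HEK 293T cells were treated with test compounds plus chenodeoxycholic acid (50 uM final) for 16 h at 37 C. Cell viability in the same wells was then read as CellTiter-Glo luminescence after 30 min at room temperature.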

[14] = target: Vitamin D3 receptor (Homo sapiens) (UniProt P11473); test: qHTS assay to identify small molecule agonists of the vitamin D receptor (VDR) signaling pathway (AID 743222; calls by dose curve)
Sequence of Vitamin D3 receptor (Homo sapiens) (P11473 whole entry, looked up): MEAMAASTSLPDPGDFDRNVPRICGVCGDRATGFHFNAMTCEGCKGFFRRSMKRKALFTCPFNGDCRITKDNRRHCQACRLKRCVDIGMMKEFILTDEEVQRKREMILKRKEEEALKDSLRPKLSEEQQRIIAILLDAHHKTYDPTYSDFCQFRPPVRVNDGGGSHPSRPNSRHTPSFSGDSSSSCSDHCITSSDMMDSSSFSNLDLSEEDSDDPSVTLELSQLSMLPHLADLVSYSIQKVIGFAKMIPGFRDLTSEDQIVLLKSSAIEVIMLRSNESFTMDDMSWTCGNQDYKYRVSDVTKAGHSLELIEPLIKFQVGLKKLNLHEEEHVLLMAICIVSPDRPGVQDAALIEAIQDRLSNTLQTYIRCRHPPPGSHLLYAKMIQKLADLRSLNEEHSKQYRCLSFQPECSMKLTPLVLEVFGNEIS
In short: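 Agonist mode, beta-lactamase reporter: fluorescence from LiveBLAzer B/G FRET substrate (2 h, room temperature) read after 16 h compound treatment at 37 C of VDR-bla cells, which were pre-incubated 4 h after seeding.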

[15] = target: Vitamin D3 receptor (Homo sapiens) (UniProt P11473); test: qHTS assay to identify small molecule antagonists of the vitamin D receptor (VDR) signaling pathway (AID 743223; active = well fitted inhibition curve with a large enough effect in the signal ratio in the repeat runs, not every such curve was filed as active; the % refers to the signal ratio)
In short: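 VDR-bla cells were plated, incubated 4 h at 37C, then given compound and 1alpha,25-dihydroxyvitamin D3 (3 nM final). After 16 h at 37C, LiveBLAzer B/G FRET substrate was added for 2 h at room temperature and fluorescence read.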

[16] = qHTS assay to identify small molecule antagonists of the peroxisome proliferator-activated receptor gamma (PPARg) signaling pathway - cell viability counter screen (AID 743194); conditions: Potency: co-treated with 50 nM rosiglitazone; also: nearly all actives have a fitted effect of over 55% in size; also: potency is read from the fitted curve at half-maximal effect
In short: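 PPARg-UAS-bla HEK293H cells were plated, rested 5 h at 37 C, then treated with compounds plus rosiglitazone (50 nM final) for 17 h at 37 C; viability was then read by CellTiter-Glo luminescence after 30 min at room temperature.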

[17] = qHTS assay to identify small molecule antagonists of the peroxisome proliferator-activated receptor delta (PPARd) signaling pathway - cell viability counter screen (AID 743213); also: nearly all actives have a fitted effect of over 50% in size; also: potency is read from the fitted curve at half-maximal effect
In short: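 PPARd-bla HEK293H cells were treated with compounds plus agonist L165041 (300 nM final) for 17 h at 37 C. Viability was then read in the same wells by CellTiter-Glo luminescence after 30 min at room temperature.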

[18] = qHTS assay to identify small molecule agonists of the vitamin D receptor (VDR) signaling pathway - cell viability counter screen (AID 743224); also: nearly all actives have a fitted effect of over 50% in size; also: potency is read from the fitted curve at half-maximal effect
In short: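 Counter screen run in the same wells as the VDR-bla reporter assay: CellTiter-Glo luminescence, 30 min at room temperature, after 16 h compound treatment at 37C of cells pre-plated for 4 h.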

[19] = target: Peroxisome proliferator-activated receptor delta (Homo sapiens) (UniProt Q03181); test: qHTS assay to identify small molecule antagonists of the peroxisome proliferator-activated receptor delta (PPARd) signaling pathway (AID 743215; active = well fitted inhibition curve with a large enough effect in the signal ratio in the repeat runs, not every such curve was filed as active; the % refers to the signal ratio;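 also: cells stimulated with agonist L165041 at 300 nM final during compound exposure; series mostly up to about 62 µM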)
In short: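 Agonist L165041 (300 nM final) added with compound to PPARd-bla HEK293H UAS-bla reporter cells; 17 h incubation at 37 C. Read-out: LiveBLAzer FRET substrate, 2 h at room temperature, fluorescence intensity.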

[20] = target: Aryl hydrocarbon receptor (Homo sapiens) (UniProt P35869); test: qHTS assay to identify small molecule that activate the aryl hydrocarbon receptor (AhR) signaling pathway (AID 743085);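 also: HG2L7.5c1 human HepG2 liver cells with stably integrated DRE-driven firefly reporter; series mostly up to about 70 µM; nearly all actives have a fitted effect of over 15% in size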
Sequence of Aryl hydrocarbon receptor (Homo sapiens) (P35869 whole entry, looked up): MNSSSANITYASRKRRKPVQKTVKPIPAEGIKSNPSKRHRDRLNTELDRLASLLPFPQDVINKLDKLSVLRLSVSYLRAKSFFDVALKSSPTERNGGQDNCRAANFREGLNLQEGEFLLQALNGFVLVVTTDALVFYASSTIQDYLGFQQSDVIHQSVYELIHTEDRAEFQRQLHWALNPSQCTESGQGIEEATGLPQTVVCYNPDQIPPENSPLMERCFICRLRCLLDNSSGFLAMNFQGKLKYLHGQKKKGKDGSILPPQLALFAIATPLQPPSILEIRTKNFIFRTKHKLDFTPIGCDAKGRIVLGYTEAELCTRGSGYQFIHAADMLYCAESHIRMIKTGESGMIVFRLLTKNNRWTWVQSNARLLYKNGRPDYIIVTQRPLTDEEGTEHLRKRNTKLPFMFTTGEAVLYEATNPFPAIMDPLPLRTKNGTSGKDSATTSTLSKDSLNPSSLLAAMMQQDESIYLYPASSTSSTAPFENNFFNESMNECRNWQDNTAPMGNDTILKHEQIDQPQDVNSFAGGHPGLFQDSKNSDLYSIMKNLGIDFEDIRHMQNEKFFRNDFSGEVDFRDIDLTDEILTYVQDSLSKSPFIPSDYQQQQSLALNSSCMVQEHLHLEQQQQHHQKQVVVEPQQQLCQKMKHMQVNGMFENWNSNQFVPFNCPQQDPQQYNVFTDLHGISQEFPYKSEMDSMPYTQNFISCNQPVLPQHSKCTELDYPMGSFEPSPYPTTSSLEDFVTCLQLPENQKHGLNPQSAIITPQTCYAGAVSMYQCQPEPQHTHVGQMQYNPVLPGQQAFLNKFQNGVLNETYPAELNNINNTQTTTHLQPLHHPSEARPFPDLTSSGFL
In short: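 HepG2 cells (HG2L7.5c1) stably carrying a firefly luciferase reporter driven by 20 dioxin responsive elements were exposed to compound for 24 h at 37C after a 5 h settling period; luminescence rise (ONE-Glo) indicated activation.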

| SMILES | Potency [1] | Potency [2] | Potency [3] | Potency [4] | Potency [5] | Potency [6] | Potency [7] | Potency [8] | outcome [9] | Potency [10] | Potency [11] | outcome [12] | Potency [13] | outcome [14] | Potency [15] | Potency [16] | Potency [17] | Potency [18] | Potency [19] | Potency [20] |
| --- | --- | --- | --- | --- | --- | --- | --- | --- | --- | --- | --- | --- | --- | --- | --- | --- | --- | --- | --- | --- |
| COc1ccccc1N1CCNCC1 | inactive | inactive | inactive | inactive | inactive | inactive | inactive | inactive | inactive | inactive | inactive | inactive | inactive | inactive | inactive | – | – | – | – | – |
| C=CCc1ccc(OC(=O)Cc2ccccc2)c(OC)c1 | inactive | inactive | – | inactive | inactive | inactive | inactive | inactive | inactive | – | inactive | – | inactive | inactive | – | inactive | inactive | inactive | – | – |
| O=[N+]([O-])/C=C/c1ccccc1 | inactive | – | – | – | 22 µM (active) and 15.4 µM (active) | – | – | 14 µM (active) and 17.4 µM (active) | – | – | 19.8 µM (active) and 15.5 µM (active) | inactive | 19.8 µM (active) and 38.9 µM (active) | inactive | inactive | 31.4 µM (active) and 24.5 µM (active) | 44.4 µM (active) | 49 µM (active) | – | – |
| COc1cc(CC#N)cc(OC)c1OC | – | – | – | inactive | inactive | inactive | inactive | inactive | – | – | – | – | inactive | inactive | inactive | inactive | inactive | inactive | – | – |
| O=C(N/N=C/c1ccc([N+](=O)[O-])o1)c1cc([N+](=O)[O-])cc([N+](=O)[O-])c1O | 29.8 µM (active) | inactive | inactive | – | inactive | inactive | inactive | inactive | inactive | inactive | inactive | inactive | inactive | inactive | inactive | inactive | inactive | inactive | inactive | – |
| CC(=O)OC(c1ccccc1)C(Cl)(Cl)Cl (stereo not given) | inactive | inactive | – | inactive | inactive | inactive | inactive | inactive | inactive | inactive | inactive | inactive | inactive | inactive | – | inactive | inactive | – | – | – |
| CCOC(=O)c1cn2nc(OP(=S)(OCC)OCC)cc2nc1C | inactive | – | – | – | inactive | inactive | – | inactive | – | – | inactive | inactive | inactive | – | – | inactive | inactive | – | inactive | – |
| CCOc1cccc(C2(N3CCN(c4ccccc4)CC3)CCC(C)CC2)c1 (stereo not given) | inactive | inactive | inactive | inactive | inactive | inactive | – | inactive | inactive | – | inactive | – | inactive | inactive | inactive | inactive | inactive | inactive | – | – |
| CCCN(CCOc1c(Cl)cc(Cl)cc1Cl)C(=O)n1ccnc1 | inactive | inactive | – | – | – | inactive | inactive | inactive | – | inactive | inactive | inactive | inactive | – | – | inactive | inactive | inactive | inactive | – |
| O=C([O-])c1ccccn1.O=C([O-])c1ccccn1.O=C([O-])c1ccccn1.[Cr+3] | inactive | inactive | inactive | inactive | inactive | – | inactive | inactive | – | – | inactive | – | inactive | – | – | inactive | inactive | inactive | – | – |
| O=P(OCC(Br)CBr)(OCC(Br)CBr)OCC(Br)CBr (stereo not given) | – | – | 44.2 µM (active) | – | 36.6 µM (active) | inactive | – | – | inactive | 46.5 µM (active) | – | inactive | inactive | – | – | – | – | – | – | inactive |
| C=C(Cl)Cl | inactive | inactive | – | inactive | inactive | inactive | inactive | inactive | inactive | – | inactive | – | inactive | – | – | inactive | inactive | inactive | inactive | – |
| NP(N)(=O)NC(=O)c1ccc(F)cc1 | inactive | inactive | – | inactive | inactive | – | inactive | inactive | inactive | – | inactive | – | inactive | inactive | – | inactive | inactive | inactive | inactive | – |
| CC(C)(C)OOC(C)(C)CCC(C)(C)OOC(C)(C)C | inactive | – | – | inactive | inactive | – | inactive | inactive | – | – | inactive | – | inactive | inactive | – | inactive | inactive | – | – | – |
| CCC1CCC(=O)O1 (stereo not given) | inactive | – | – | inactive | inactive | – | inactive | inactive | inactive | – | inactive | – | inactive | inactive | – | – | inactive | inactive | inactive | – |
| CCOC(C(=O)OCCN(C)C)(c1ccccc1)c1ccccc1 | – | – | inactive | inactive | inactive | inactive | inactive | inactive | – | inactive | inactive | inactive | inactive | inactive | inactive | inactive | inactive | inactive | – | – |
| FC(Cl)(Cl)C(F)(Cl)Cl | inactive | – | – | inactive | inactive | – | inactive | inactive | – | – | inactive | – | inactive | inactive | inactive | – | inactive | inactive | – | – |
| CCCCCCCCP(=O)(O)O | inactive | – | – | – | inactive | inactive | inactive | inactive | inactive | – | – | – | inactive | inactive | inactive | inactive | inactive | – | inactive | – |
